Consider 36 compounds from PubChem BioAssay (NCATS).

A number with no mark means an inactive call. Results filed as inconclusive are left out. Calls of active or inactive are those of the source. The call rests on the fitted dose curve; in most records, active means well fitted curve in the direction sought with a large enough effect; inconclusive means small, poorly fitted or top-dose-only effect, or another doubt; inactive means no such curve, though single readings can be large; an effect the other way counts as inactive or inconclusive.
Potency means the concentration at half of the fitted maximal effect.

Chain of RecQ-like DNA helicase BLM (Homo sapiens) (P54132 whole entry, looked up): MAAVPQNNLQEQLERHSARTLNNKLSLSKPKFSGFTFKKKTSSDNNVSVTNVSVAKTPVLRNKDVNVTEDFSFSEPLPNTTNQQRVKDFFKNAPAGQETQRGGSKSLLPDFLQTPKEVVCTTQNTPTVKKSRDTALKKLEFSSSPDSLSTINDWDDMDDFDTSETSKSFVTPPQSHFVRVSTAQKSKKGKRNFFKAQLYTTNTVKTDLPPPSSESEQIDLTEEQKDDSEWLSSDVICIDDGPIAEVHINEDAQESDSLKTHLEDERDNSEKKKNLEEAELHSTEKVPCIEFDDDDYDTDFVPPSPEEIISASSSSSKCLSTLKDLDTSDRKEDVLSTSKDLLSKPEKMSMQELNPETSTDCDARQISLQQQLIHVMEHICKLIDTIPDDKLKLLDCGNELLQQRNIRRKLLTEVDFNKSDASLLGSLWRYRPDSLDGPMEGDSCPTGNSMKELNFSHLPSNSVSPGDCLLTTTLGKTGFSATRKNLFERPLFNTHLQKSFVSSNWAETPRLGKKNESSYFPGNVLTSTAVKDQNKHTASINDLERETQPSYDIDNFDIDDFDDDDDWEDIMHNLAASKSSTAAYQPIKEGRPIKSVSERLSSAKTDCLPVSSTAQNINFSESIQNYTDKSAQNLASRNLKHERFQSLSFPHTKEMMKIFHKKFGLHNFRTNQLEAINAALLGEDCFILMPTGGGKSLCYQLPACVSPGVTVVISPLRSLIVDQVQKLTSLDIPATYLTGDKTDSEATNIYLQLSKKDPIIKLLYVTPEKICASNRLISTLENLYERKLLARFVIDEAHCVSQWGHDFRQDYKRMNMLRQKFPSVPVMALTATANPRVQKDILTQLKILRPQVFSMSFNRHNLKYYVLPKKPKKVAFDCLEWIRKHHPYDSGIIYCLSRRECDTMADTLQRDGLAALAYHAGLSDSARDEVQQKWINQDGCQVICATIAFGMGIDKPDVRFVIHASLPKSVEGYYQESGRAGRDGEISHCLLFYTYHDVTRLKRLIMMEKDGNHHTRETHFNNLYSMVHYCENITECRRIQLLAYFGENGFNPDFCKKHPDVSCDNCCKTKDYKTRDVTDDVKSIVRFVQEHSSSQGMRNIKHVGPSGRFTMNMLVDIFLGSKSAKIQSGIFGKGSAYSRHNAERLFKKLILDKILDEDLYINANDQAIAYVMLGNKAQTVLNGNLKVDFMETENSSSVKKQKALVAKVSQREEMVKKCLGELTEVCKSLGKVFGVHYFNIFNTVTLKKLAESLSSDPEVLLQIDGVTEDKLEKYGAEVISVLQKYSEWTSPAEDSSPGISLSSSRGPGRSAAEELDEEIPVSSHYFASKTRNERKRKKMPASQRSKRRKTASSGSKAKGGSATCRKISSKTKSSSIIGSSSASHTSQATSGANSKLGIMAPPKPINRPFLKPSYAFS
Chain of ATP-dependent DNA helicase Q1 (Homo sapiens) (P46063 whole entry, looked up): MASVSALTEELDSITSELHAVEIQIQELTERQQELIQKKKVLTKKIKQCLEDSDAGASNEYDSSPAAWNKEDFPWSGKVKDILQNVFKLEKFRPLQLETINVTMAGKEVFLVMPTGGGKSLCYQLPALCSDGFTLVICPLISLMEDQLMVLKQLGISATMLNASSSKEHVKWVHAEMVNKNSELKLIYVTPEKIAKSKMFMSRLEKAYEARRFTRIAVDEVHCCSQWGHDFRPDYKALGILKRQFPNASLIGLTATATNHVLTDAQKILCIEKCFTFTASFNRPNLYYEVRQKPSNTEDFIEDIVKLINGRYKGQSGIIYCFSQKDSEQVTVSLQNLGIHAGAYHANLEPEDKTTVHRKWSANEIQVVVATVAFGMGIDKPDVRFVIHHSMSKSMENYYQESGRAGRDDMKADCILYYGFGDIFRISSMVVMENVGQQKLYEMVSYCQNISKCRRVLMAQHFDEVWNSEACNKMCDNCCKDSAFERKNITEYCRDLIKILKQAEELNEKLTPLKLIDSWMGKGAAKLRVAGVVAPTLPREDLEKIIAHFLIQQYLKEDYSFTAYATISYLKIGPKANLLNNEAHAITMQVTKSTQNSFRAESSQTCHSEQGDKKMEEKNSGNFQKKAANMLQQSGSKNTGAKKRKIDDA

For the first test, the target named is Ferritin light chain (Equus caballus) (UniProt P02791). In words: qHTS Validation Assay for Identification of Novel General Anesthetics (AID 2323). On activity change, negative = inhibition: on the % scale 0 is the no-effect control and ±100 the full control effect. Conditions: horse apoferritin, anesthetic-site fluorescent probe displacement; series mostly up to 76.9 µM; activity change, negative = inhibition: at the top concentration. In short, it runs like this: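 Horse-spleen apoferritin (10 uM) in PBS with 50% saturated 1-aminoanthracene; compounds pin-transferred, 10 min at room temperature. Fluorescence read at 380/535 nm, normalized to free 1-AMA and 1-AMA/apoferritin values; four-parameter Hill fit.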
Chain of Ferritin light chain (Equus caballus) (P02791 2-175 limits assumed): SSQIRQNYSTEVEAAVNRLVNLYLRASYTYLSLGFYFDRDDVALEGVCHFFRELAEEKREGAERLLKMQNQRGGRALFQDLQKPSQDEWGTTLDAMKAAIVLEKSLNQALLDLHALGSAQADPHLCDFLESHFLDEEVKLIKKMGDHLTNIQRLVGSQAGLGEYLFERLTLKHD
Background: Quantitative high-throughput screening tests each substance at several concentrations.
As to `O=C(O)/C(=C/c1c(C(=O)O)[nH]c2cc(Cl)cc(Cl)c12)c1ccccc1`, the “activity change, negative = inhibition” value was 7%.

On to `O=C(O)CCC(=O)N1CCCC1C(=O)O` (stereo not given), for which the “activity change, negative = inhibition” value is -6.16%.

Take `N=C(N)c1ccccc1`: the “activity change, negative = inhibition” value was -0.563%.

Take `Cc1nc(N=Nc2ccc(S(=O)(=O)O)cc2S(=O)(=O)O)c(COP(=O)(O)O)c(C=O)c1O`: the “activity change, negative = inhibition” value is -1.75%.

As for `N=S(=O)(O)Cc1noc2ccccc12`, the “activity change, negative = inhibition” value is -7.73%.

Regarding `C[C@@H](NCCc1ccc(O)cc1)[C@@H](O)c1ccc(O)cc1`, the “activity change, negative = inhibition” value is -1.46%.

Turning to `CC[N+](CC)(CC)CC(=O)Nc1c(C)cccc1C`, the “activity change, negative = inhibition” value was -3.65%.

Take `O=C(O)c1cc2cc(F)ccc2[nH]1`: the “activity change, negative = inhibition” value is 8.93%.

As for `CNc1cc(NS(=O)(=O)c2ccc(N)cc2)nc(NC)n1`, the “activity change, negative = inhibition” value is -3.11%.

As to `CN1C2CCC1CC(OC(c1ccccc1)c1ccccc1)C2` (stereo not given), the “activity change, negative = inhibition” value was -10.9%.

`NC/C=C\C(=O)O`: the “activity change, negative = inhibition” value is 0.677%.

On to `CCSC(=N)N`, for which the “activity change, negative = inhibition” value was -0.88%.

With `Nc1ccc(-c2nc3ccc(-c4nc5ccc(N)cc5[nH]4)cc3[nH]2)cc1`, the “activity change, negative = inhibition” value was 169%.

Consider `O=C(O)c1cccnc1C(=O)O`, for which the “activity change, negative = inhibition” value is -3.95%.

Turning to `c1ccc(CN2CCC3(CCCc4ccccc43)CC2)cc1`, the “activity change, negative = inhibition” value was -15.1%.

`Oc1cc2c(cc1O)C(c1ccccc1)CNCC2` (stereo not given): the “activity change, negative = inhibition” value was -11.6%.

For the compound `CCCC[C@@]1(C2CCCC2)Cc2cc(OCC(=O)O)c(Cl)c(Cl)c2C1=O`, the “activity change, negative = inhibition” value was -18.1%.

`Cc1nc(N=Nc2ccc(C(=O)O)cc2)c(COP(=O)(O)O)c(C=O)c1O`: the “activity change, negative = inhibition” value was 11.1%.

For `N[C@@H](CCC(=O)N[C@H](CSN=O)C(=O)NCC(=O)O)C(=O)O`, the “activity change, negative = inhibition” value was -2.27%.

Regarding `CCCCCCC/C=C\CCCCCCCCC(=O)O`, the Potency was 31.6 µM (active).

On to `NCCCCN=C(N)N`, for which the “activity change, negative = inhibition” value is -5.4%.

`CC(=O)NNC(=O)N1Cc2ccccc2Oc2ccc(Cl)cc21`: the “activity change, negative = inhibition” value was -4.8%.

Regarding `CC1CCN(CC[C@H]2CCCN2S(=O)(=O)c2cccc(O)c2)CC1`, the “activity change, negative = inhibition” value was -7.04%.

On to `Cn1c(=O)[nH]c2ncn(C)c2c1=O`, for which the “activity change, negative = inhibition” value is -7.16%.

As for `CCC(=O)N1CCN(C(=O)c2ccccc2)CC1`, the “activity change, negative = inhibition” value is -5.5%.

In the case of `O=c1[nH]ccc2c(O)cccc12`, the “activity change, negative = inhibition” value was 23.5%.

With `O=c1onc2n1-c1cc(Br)ccc1OC2`, the “activity change, negative = inhibition” value was -16.3%.

Consider `O=C(O)C1=CCCN(CCON=C(c2ccccc2)c2ccccc2)C1`, for which the “activity change, negative = inhibition” value was -9.79%.

A further test addresses ATP-dependent DNA helicase Q1 (Homo sapiens) (UniProt P46063). Kind of test: qHTS Validation Assay for Inhibitors of RecQ-Like Dna Helicase 1 (RECQ1) (AID 2353).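 On activity change, negative = inhibition: plate controls were DMSO vehicle for no effect and enzyme-free control for full effect.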 Conditions: recombinant RECQ1 helicase DNA unwinding assay; series mostly up to 25.6 µM; activity change, negative = inhibition: at the top concentration. An outline of the steps: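 RECQ1T1 50 nM; forked duplex (20 bp + 30-nt ss tails) 200 nM, ATP 2 mM final; pH 8.0, 2 mM MgCl2, 2.5 ug/ml poly(dI-dC); 15 min compound preincubation; discontinuous kinetic read over 2 h at RT.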
For `O=C(O)/C(=C/c1c(C(=O)O)[nH]c2cc(Cl)cc(Cl)c12)c1ccccc1`, the “activity change, negative = inhibition” value is 7.82%.

Turning to `CC1=C(/C=C/C(C)=C/C=C/C(C)=C\C(=O)O)C(C)(C)CCC1`, the “activity change, negative = inhibition” value is -3.7%.

With `O=C(O)CCC(=O)N1CCCC1C(=O)O` (stereo not given), the “activity change, negative = inhibition” value was -6.1%.

In the case of `N=C(N)c1ccccc1`, the “activity change, negative = inhibition” value is 2.26%.

Consider `Cc1nc(N=Nc2ccc(S(=O)(=O)O)cc2S(=O)(=O)O)c(COP(=O)(O)O)c(C=O)c1O`, for which the “activity change, negative = inhibition” value was -0.215%.

As to `N=S(=O)(O)Cc1noc2ccccc12`, the “activity change, negative = inhibition” value was -5.12%.

On to `O=[N+]([O-])c1cccc2cn[nH]c12`, for which the “activity change, negative = inhibition” value was -1.26%.

For `C[C@@H](NCCc1ccc(O)cc1)[C@@H](O)c1ccc(O)cc1`, the “activity change, negative = inhibition” value is -2.62%.

In the case of `CC[N+](CC)(CC)CC(=O)Nc1c(C)cccc1C`, the “activity change, negative = inhibition” value was 1.79%.

With `O=C(O)c1cc2cc(F)ccc2[nH]1`, the “activity change, negative = inhibition” value was -4.46%.

As to `O=C(O)C1=CCCNC1`, the “activity change, negative = inhibition” value is -4.07%.

Turning to `CN1C2CCC1CC(OC(c1ccccc1)c1ccccc1)C2` (stereo not given), the “activity change, negative = inhibition” value is 2.19%.

On to `NC/C=C\C(=O)O`, for which the “activity change, negative = inhibition” value is -0.904%.

Consider `CN1CCN(c2nc3cc(C(F)(F)F)ccc3n3cccc23)CC1`, for which the “activity change, negative = inhibition” value was 13.6%.

Take `CCSC(=N)N`: the “activity change, negative = inhibition” value is -1.34%.

As to `Nc1ccc(-c2nc3ccc(-c4nc5ccc(N)cc5[nH]4)cc3[nH]2)cc1`, the Potency was 8.91 µM (active).

As for `O=C(O)c1cccnc1C(=O)O`, the “activity change, negative = inhibition” value is 0.0752%.

For the compound `c1ccc(CN2CCC3(CCCc4ccccc43)CC2)cc1`, the “activity change, negative = inhibition” value is -6.11%.

Consider `Oc1cc2c(cc1O)C(c1ccccc1)CNCC2` (stereo not given), for which the “activity change, negative = inhibition” value is -0.799%.

In the case of `CCCC[C@@]1(C2CCCC2)Cc2cc(OCC(=O)O)c(Cl)c(Cl)c2C1=O`, the “activity change, negative = inhibition” value was -0.707%.

Take `NS(=O)(=O)c1cccc2c1c([N+](=O)[O-])cc1nc(O)c(O)nc12`: the “activity change, negative = inhibition” value was -0.664%.

For `Cc1nc(N=Nc2ccc(C(=O)O)cc2)c(COP(=O)(O)O)c(C=O)c1O`, the “activity change, negative = inhibition” value is -3.47%.

As to `N[C@@H](CCC(=O)N[C@H](CSN=O)C(=O)NCC(=O)O)C(=O)O`, the “activity change, negative = inhibition” value is 0.481%.

In the case of `Cc1cc2c(cc1Cl)N(C(=O)Nc1ccnc3ccccc13)CC2`, the “activity change, negative = inhibition” value is -0.0669%.

As to `CC(=O)NNC(=O)N1Cc2ccccc2Oc2ccc(Cl)cc21`, the “activity change, negative = inhibition” value is 0.175%.

For the compound `CC1CCN(CC[C@H]2CCCN2S(=O)(=O)c2cccc(O)c2)CC1`, the “activity change, negative = inhibition” value was -1.25%.

With `Cn1c(=O)[nH]c2ncn(C)c2c1=O`, the “activity change, negative = inhibition” value is -6.14%.

In the case of `CCC(=O)N1CCN(C(=O)c2ccccc2)CC1`, the “activity change, negative = inhibition” value is -3.34%.

As for `O=c1[nH]ccc2c(O)cccc12`, the “activity change, negative = inhibition” value was 3.02%.

Regarding `CSC(=N)N`, the “activity change, negative = inhibition” value was 3.35%.

As for `COc1cc(/C=C(\C#N)C(=O)c2ccc(O)c(O)c2)cc(I)c1O`, the Potency was 4.47 µM (active).

For the compound `O=C(O)C1=CCCN(CCON=C(c2ccccc2)c2ccccc2)C1`, the “activity change, negative = inhibition” value is -9.08%.

Another test concerns the target RecQ-like DNA helicase BLM (Homo sapiens) (UniProt P54132). In words: qHTS Validation Assay for Inhibitors of Bloom's syndrome helicase (BLM) (AID 2364).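 On activity change, negative = inhibition: plate controls were DMSO vehicle for no effect and enzyme-free control for full effect.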 Conditions: BLM helicase DNA unwinding, fluorescence, in vitro; series mostly up to 57.1 µM; activity change, negative = inhibition: at the top concentration. In short, it runs like this: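 Forked 20-bp duplex substrate (200 nM, TAMRA/BHQ-2) plus 2 mM ATP added after 15 min compound preincubation with 50 nM enzyme, pH 8.0, poly(dI-dC) 2.5 ug/ml. Strand separation followed by fluorescence (525/598 nm) over 2 h, normalized to enzyme-free and DMSO controls.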
In the case of `Cc1nc(N=Nc2ccc(S(=O)(=O)O)cc2S(=O)(=O)O)c(COP(=O)(O)O)c(C=O)c1O`, the “activity change, negative = inhibition” value is -10.4%.

Regarding `C[C@@H](NCCc1ccc(O)cc1)[C@@H](O)c1ccc(O)cc1`, the “activity change, negative = inhibition” value was -9.7%.

Take `O=C(O)c1cc2cc(F)ccc2[nH]1`: the “activity change, negative = inhibition” value was -8.38%.

In the case of `CN1C2CCC1CC(OC(c1ccccc1)c1ccccc1)C2` (stereo not given), the “activity change, negative = inhibition” value was -8.77%.

Regarding `COc1cc(/C=C(\C#N)C(=O)c2ccc(O)c(O)c2)cc(I)c1O`, the Potency is 10 µM (active).
